# The campaign covered roughly 96,000 compounds. About 80 (0.08%) were called active. How the calls were made is not given here. These entries were drawn from the full list. Measured potencies and affinities stand elsewhere.
# Target: Alkaline phosphatase, placental type (Homo sapiens) (UniProt P05187)
# Test: inhibition of human placental alkaline phosphatase – biochemical, luminescence, HTS (AID 690)
# Details: purified PLAP, luminescent substrate; at 20 µM; hits give high values
# Chain of Alkaline phosphatase, placental type (Homo sapiens) (P05187 whole entry, looked up): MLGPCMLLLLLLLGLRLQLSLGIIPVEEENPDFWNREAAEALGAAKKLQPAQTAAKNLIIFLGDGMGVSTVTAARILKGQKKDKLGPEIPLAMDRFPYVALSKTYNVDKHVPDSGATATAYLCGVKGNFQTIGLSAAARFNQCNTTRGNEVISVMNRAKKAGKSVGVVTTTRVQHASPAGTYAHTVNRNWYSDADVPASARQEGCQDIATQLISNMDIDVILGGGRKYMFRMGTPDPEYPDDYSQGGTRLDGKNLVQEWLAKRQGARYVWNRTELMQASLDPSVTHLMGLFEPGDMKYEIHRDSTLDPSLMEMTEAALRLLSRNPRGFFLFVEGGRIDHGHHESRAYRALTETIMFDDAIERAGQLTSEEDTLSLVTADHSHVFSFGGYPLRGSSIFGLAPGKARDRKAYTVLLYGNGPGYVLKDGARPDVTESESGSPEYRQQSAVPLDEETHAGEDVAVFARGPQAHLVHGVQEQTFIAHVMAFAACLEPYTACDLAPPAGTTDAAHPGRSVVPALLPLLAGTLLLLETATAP
row,SMILES,inhibition
1,COc1cc(/C=N/N(C)c2ccccc2)cc(Cl)c1O,5.2% (inactive)
2,CCOc1cc(/C=C2\CCC/C(=C\c3cc(Cl)c(O)c(OCC)c3)C2=O)cc(Cl)c1O,26.7% (inactive)
3,N#CC(/C(=N/S(=O)(=O)c1cccs1)c1ccccc1)c1nc2ccccc2[nH]1 (stereo not drawn),-67.4% (inactive)
4,O=C(Nc1ccc(Br)cc1)c1cnccn1,-8.2% (inactive)
5,Cc1nc2c(cc(Oc3ccc(S(=O)(=O)N4CCOCC4)cn3)c3ccsc32)s1,-48.6% (inactive)
6,CN(C)C(C(=O)NC1CCCCC1)c1ccc(Cl)cc1 (stereo not drawn),-18% (inactive)
7,O=C(Nc1ccc2c(c1)OCCO2)C1c2ccccc2C(=O)N2CCc3ccccc3C12 (stereo not drawn),14.8% (inactive)
8,Clc1ccc(/C=C/c2nc3ccccc3[nH]2)cc1,4.3% (inactive)
9,Clc1cccc(Cl)c1/C=C/c1nc2ccccc2[nH]1,14.1% (inactive)
10,Clc1nc(-c2n[nH]nc2Cl)n[nH]1,14.3% (inactive)
11,Nc1nnc(-c2cc3ccccc3oc2=O)s1,3.8% (inactive)
12,CNc1nnc(-c2cc3cc(Cl)ccc3oc2=O)s1,-24.2% (inactive)
13,CC1(C)Cc2c(sc3nc4n(c(=N)c23)CCC4)CO1,-9.9% (inactive)
14,CC1(C)Cc2c(sc3nc4n(c(=O)c23)CCC4)CO1,-3.1% (inactive)
15,C=CCOC(=O)C1=C(C)NC2(O)c3ccccc3C(=O)C12O (stereo not drawn),10.9% (inactive)
16,CCCN1C(=O)NC2(O)C(=O)c3ccccc3C12O (stereo not drawn),0.4% (inactive)
17,CCSc1nc2c(c(=O)n1CC)SC(C)C2 (stereo not drawn),-16% (inactive)
18,Cn1c(=O)c2c(nc(NCCNC(=O)c3ccco3)n2Cc2ccc(Cl)cc2Cl)n(C)c1=O,6.4% (inactive)
19,CN1/C(=C\C(=O)c2ccco2)C(C)(C)c2ccccc21,3.8% (inactive)
20,CN1/C(=C/C=N/n2cnnc2)C(C)(C)c2ccccc21,16.4% (inactive)
21,C=CCn1c(Cc2csc(N)n2)nnc1SCC(=O)Nc1ccccc1C(F)(F)F,21.5% (inactive)

row,SMILES,inhibition
1,CC(=O)Oc1ccc2c(C)cc(=O)oc2c1,24.6% (inactive)
2,CC(=O)c1cc2c(C)cc(=O)oc2cc1O,15.2% (inactive)
3,CCOC(=O)C(C)n1cnc2c(cnn2-c2ccc(Cl)cc2)c1=O (stereo not drawn),1.3% (inactive)
4,CCc1nnc(NC(=O)c2ccc(S(=O)(=O)N3CCCCCC3)cc2)s1,-15.9% (inactive)
5,COc1ccc(C(c2nnnn2C2CCCC2)N2CCC(C(N)=O)CC2)c(OC)c1 (stereo not drawn),-65.7% (inactive)
6,COc1ccc(CNc2cc([N+](=O)[O-])ccc2OC)cc1,31.1% (inactive)
7,Cc1cc([N+](=O)[O-])ccc1NCc1ccccc1,47.4% (inactive)
8,Cc1cc(-c2nc3ncccc3o2)ccc1NC(=O)CC(C)C,-19.3% (inactive)
9,CSc1cccc(NC(=O)Nc2ccccc2)c1,2.1% (inactive)
10,CSc1cccc(NC(=O)/C=C/c2ccc(Cl)cc2)c1,20.8% (inactive)
11,CCS(=O)(=O)n1nc(-c2ccc(C)cc2)nc1N,13.8% (inactive)
12,CCCN1C(=O)/C(=C/C=C2\N(CC)c3ccccc3C2(C)C)SC1=S,22.7% (inactive)
13,CCN1C(=O)C(O)(CC(=O)/C=C/C=C/c2ccccc2)c2ccccc21 (stereo not drawn),-9.7% (inactive)
14,Cn1c(=O)oc2cc(S(=O)(=O)N3CCC(C(=O)N4CCc5ccccc5C4)CC3)ccc21,12.8% (inactive)
15,Cc1ccc(NC(=S)NCCC(c2ccccc2)c2ccccc2)c(C)c1,-44% (inactive)
16,O=C1CC(SCCc2nc3ccccc3[nH]2)C(=O)N1c1ccc(Cl)cc1 (stereo not drawn),-15.3% (inactive)
17,COc1ccc(C2=C(C=Nc3c(C)n(C)n(-c4ccccc4)c3=O)C(c3ccccc3C)c3ccccc3O2)cc1OC (stereo not drawn),-61% (inactive)
18,Cc1ccc(NC(=O)CCn2cccc2)cc1C,5.5% (inactive)
19,O=C(CSc1nc2ccccc2s1)N1c2ccccc2Sc2ccc(Cl)cc21,9.1% (inactive)
20,O=c1oc2ccccc2n1CSc1nc2ccccc2s1,46.4% (inactive)
21,CCOc1ccc(C(CCc2ccccc2)NC(=O)c2ccccc2OC)cc1OCC (stereo not drawn),-15.5% (inactive)

row,SMILES,inhibition
1,CS(=O)(=O)N1CCN(c2nc3ccccc3s2)CC1,2.4% (inactive)
2,COc1ccc(NC(=O)/C(C#N)=C/c2ccc(Br)o2)cc1,-0.4% (inactive)
3,COc1cc(/C=C(\C#N)C(=O)Nc2ccc(SC(F)F)cc2)cc(OC)c1OC,-62% (inactive)
4,C/C(=N\Nc1nc(N)cc(Cl)n1)c1cccc([N+](=O)[O-])c1,-13.2% (inactive)
5,CCc1ccc(/C(C)=N\Nc2ccc([N+](=O)[O-])cc2)cc1,26.2% (inactive)
6,COCCNC(=O)C(c1cccc(OC)c1)N(C(=O)Cn1nnc2ccccc21)c1cccnc1 (stereo not drawn),-24% (inactive)
7,CCOc1ccccc1C(=O)Nc1ccc(S(=O)(=O)N2CCOCC2)cc1,-60.6% (inactive)
8,CCOc1ccc(Cl)cc1/C=N/O,10.1% (inactive)
9,O/N=C/c1cc(Cl)ccc1OCc1ccccc1Cl,0% (inactive)
10,COc1cccc(C(=O)NCCC2=CCCCC2)c1,8.1% (inactive)
11,COc1cc(/C=N/NC(N)=S)ccc1OCC(=O)Nc1ccc(C)c(C)c1,4.4% (inactive)
12,CN1c2ccccc2C(C)(C)C12C=Cc1cc(O)ccc1O2 (stereo not drawn),27.8% (inactive)
13,CN1c2ccccc2C(C)(C)C12C=Nc1c(ccc3ccccc13)O2 (stereo not drawn),0.3% (inactive)
14,CC1=NN(C(=O)Cc2ccc([N+](=O)[O-])cc2)C(O)(c2ccccc2)C1 (stereo not drawn),-32.3% (inactive)
15,CCOc1ccc(-c2nnc3sc(COc4ccc(C)cc4)nn23)cc1,-25.7% (inactive)
16,CCOc1ccc(-c2nnc3sc(COc4ccccc4)nn23)cc1,8.3% (inactive)
17,CCN(CC)S(=O)(=O)c1cc([N+](=O)[O-])ccc1NNC(=O)Nc1ccc(Cl)c(Cl)c1,-23.2% (inactive)
18,Cc1cc(-c2nnc(SCC(=O)N3C(C)CCCC3C)o2)no1 (stereo not drawn),0.5% (inactive)
19,CCOC(=O)C1=C(O)/C(=C\c2ccc(OC)c(OC)c2)N=C1C,-24.6% (inactive)
20,CCOC(=O)C1=C(O)/C(=C/c2cc(OC)c(OC)c(OC)c2)N=C1C,-30.7% (inactive)
21,Cc1nn(-c2ccccc2)c(C)c1CCC(=O)O,-21.2% (inactive)
